Assay outcomes deposited in PubChem by National Center for Advancing Translational Sciences (NCATS).
HCMV antiviral = inhibitors of human cytomegalovirus | HFF cells, HCMV-luciferase reporter, 72 h; hits give low values | activity change, negative = inhibition, % at 57.5 µM | hit rate 4.5% among 410,000 | AID 1259415; in the data active means activity change below about -60%; inconclusive means no clear call, values can overlap the other calls; inactive means above about -39%
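Cell-based, HFFs, 1000 cells/well, 16 h 37C; cpds in DMSO + HCMV-luc, MOI 1 PFU/cell; 72 h 37C; OneGlo luminescence after 5 min RT; norm. to buffer vs Salinomycin 10uM.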
CHX counter = counter-screen for Shiga toxin inhibitors: cycloheximide protein synthesis inhibition | max response, % | hit rate 12% among 300,000 | cell reporter, cycloheximide protein synthesis inhibition counterscreen; in the data active means max response mostly above about 13%, no sharp cut-off; inactive means mostly below about 14%; further: read at 38.3 µM for the half of the compounds with a filed dose
Pf growth 96h = P. falciparum growth inhibition at 96 hours; P. falciparum luciferase reporter growth, 96 h; Potency, µM (highest dose often 28.7 µM), actives largely listed as inhibitors; hit rate 6.9% among 320,000; AID 504834
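96 h incubation, 37 C, 5% CO2, of luciferase-reporter P. falciparum-infected RBCs (2% hematocrit, 0.05% parasitemia final) with test compounds; endpoint luminescence.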
Shiga toxin inh = inhibitors of Shiga toxin in Vero cells; AID 2315; Vero cells, Shiga toxin protein synthesis inhibition reporter; hit rate 9.2% among 290,000; inhibition, % at 38.7 µM; in the data active means inhibition mostly above about 28%, no sharp cut-off; inactive means mostly below about 43%
Pf growth 48h = P. falciparum growth inhibition at 48 hours (one generation); P. falciparum luciferase growth in erythrocytes, 48 h; Potency, µM (titrated, usually from 28.7 µM), most hits filed as inhibitors; hit rate 5.9% among 310,000; AID 504832
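Luminescence readout; reporter = integrated firefly luciferase in P. falciparum. RBC culture at 2% hematocrit, 0.1% parasitemia final, 37 C/5% CO2; decreased signal taken as growth inhibition.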
Hits are given with their value; 0 = inactive; ? = inconclusive; - = not tested or not shown; [ ] = dose if it differs, or a comment. Rows were chosen to be rich in hits. Some 20% of all compounds tested hit in one or more screens of this group. Unless noted, the call rests on the fitted dose curve; in most records, active means well fitted inhibition curve with a large enough effect; inconclusive means small, poorly fitted or top-dose-only effect, or another doubt; inactive means no such curve, though single readings can be large or run the other way.

SMILES	HCMV antiviral	CHX counter	Pf growth 96h	Shiga toxin inh	Pf growth 48h
Cc1ccc(C)c(NC(=O)c2ncn[nH]2)c1	0	0	0	0	0
COC(=O)C1=C(C)N(Cc2ccc(C)cc2)C(=O)/C1=C\c1cc(OC)c(OC)c(OC)c1	0	0	0	0	10µM
COc1ccc(Nc2nnc(SCC(=O)c3cc4ccccc4o3)s2)cc1	0	0	?	0	0
CCOC(=O)/C(=N\Nc1cc(C(F)(F)F)ccc1Cl)N(CC)CC	0	0	0	0	-
Cc1ccc(-n2ncc3c(N4CCN(c5ccc(F)cc5)CC4)ncnc32)cc1	0	-	-	-	-
CCOC(=O)c1cn(CC)c2cc(Cl)c([N+](=O)[O-])cc2c1=O	0	0	?	0	13µM
COCC(=O)N(C)c1nnc(-c2cnc(C)cn2)s1	0	23.6	0	0	0
COC(=O)c1c(-c2ccccc2)nn(-c2ccccc2)c1C(=O)OC	0	0	0	-	0
CCCn1c(N)c(N(CCOC)C(=O)CSc2cc(C)c3ccccc3n2)c(=O)[nH]c1=O	0	-	-	-	-
CCOc1ccc(CCNC(=O)C2CCN(c3nn4c(=O)cc(C)nc4s3)CC2)cc1	0	0	0	0	10.4µM
CC(C)CN(C(=O)COC(=O)CSc1ccc([N+](=O)[O-])cc1)C1CCS(=O)(=O)C1 (stereo unspecified)	?	-	0	-	0
CCCCn1nc(C(=O)N[C@@H](CCSC)c2nc3ccccc3[nH]2)c2ccccc2c1=O	0	0	12µM	0	?
O=C(NNC(=O)c1cccs1)c1csc(N2CCOCC2)n1	0	-	0	-	0
COc1ccc(-c2cc(=O)oc3c(C)c(O)ccc23)cc1	-72.3	0	0	0	0
CCOC(=O)C1CCN(S(=O)(=O)c2nc3nc(C)cc(C)n3n2)CC1	0	0	10µM	0	0
CC(C)CNC(=O)C(=O)NCC1OCCCN1S(=O)(=O)c1cccs1 (stereo unspecified)	-	0	0	0	0
COC(=O)C1=C(C)N(Cc2ccc(C)cc2)C(=O)/C1=C\c1ccc(O)c(OC)c1	0	0	0	0	0
CCc1ccc(NC(=O)CN2C(=O)CSc3ccc(S(=O)(=O)N(C)C)cc32)cc1	0	-	-	-	-
CCOC(=O)C1(Cc2cccc(OC)c2)CCCN(Cc2cnn(C)c2)C1 (stereo unspecified)	0	0	?	0	0
COc1ccc(C(C)=O)cc1CSc1nnc(Nc2ccc(C)cc2C)s1	0	0	?	0	?
COc1ccccc1NC(=O)C(C)OC(=O)C1COc2ccccc2O1 (stereo unspecified)	0	-	0	-	0
CCOC(=O)/C=C/C(=O)OCC(=O)Nc1ccc([N+](=O)[O-])cc1	0	17	0	0	0
C[C@]12CC(O)C3C(CCC4=CC(=O)CC[C@@]43C)C1CCC2c1csc(-c2ccccc2)n1 (stereo partly specified)	-75.8	0	?	0	5.22µM
CCc1c(C)nc2cc(-c3cc(OC)cc(OC)c3)nn2c1N1CCN(CCN2CCOCC2)CC1	0	0	0	0	1.3µM
O=C1NC2(CCCCC2)Cc2ccccc21	0	0	0	0	0
SMILES	HCMV antiviral	CHX counter	Pf growth 96h	Shiga toxin inh	Pf growth 48h
O=C(OCc1cn([C@H]2CN(CC3CCCCC3)[C@@H](c3ccc(Cl)cc3)C[C@@H]2O)nn1)c1ccccc1	0	-	-	-	-
COC(=O)Nc1nnc(-c2ccc(OC)cc2)s1	0	30	0	101	0
CC(=O)c1ccc(Nc2nc3ccc(C)cc3n3cnnc23)cc1	?	16.6	0	0	0[0.00184 µM]
COc1ccccc1-c1noc(CCC(=O)Nc2ccccc2Cl)n1	0	19	?	0	0
COc1ccc(NC(=O)c2cc3c(CO)cnc(C)c3oc2=Nc2cccc(F)c2)c(OC)c1	0	0	?	0	0
Cc1ccn2c(NC(=O)C(C)(C)Oc3ccc(Cl)cc3)c(-c3cccs3)nc2c1	-60.4	0	11.7µM	0	0
O=C(NCCCO)c1nc2ccccc2s1	0	0	0	0	0
CC1=C(C(=O)N(C(C)C)C(C)C)CC(CC(=O)NCCCCc2ccccc2)C(=O)N1Cc1ccc(F)cc1 (stereo unspecified)	0	-	-	-	-
COc1cc(C2C3=C(COC3=O)Oc3cc4c(cc32)OCO4)cc(OC)c1O (stereo unspecified)	-79.4	-	-	-	-
O=C(Nc1ccc(N2CCN(C(=O)c3ccco3)CC2)cc1)c1cccc(F)c1	0	22	?	0	?
Cc1cccc2nc3c(nc12)-c1ccccc1C3=O	0	0	0	0	0
CCn1c(NC(=O)C(C)C)c(-c2ccccc2)c(=O)c2ccccc21	0	0	0	0	?
Cc1cc2nn(-c3ccc(F)cc3)nc2cc1N	0	58	?	-	0
CC1CCCN(CCCNC(=O)c2ccc(NC(=O)C3=CSCCO3)cc2)C1 (stereo unspecified)	0	0	?	0	0
CCS(=O)(=O)C1=NN2C(=N)/C(=C\c3ccc(OCCOc4cccc(OC)c4)c(OC)c3)C(=O)N=C2S1	0	0	?	0	-
Cc1cc(C)n(-c2ccc(C(=O)Nc3sccc3C(N)=O)cc2)n1	0	34.6	0	47.1	-
Cc1ccccc1-n1nc2c(c1NC(=O)c1ccc3c(c1)OCO3)CS(=O)(=O)C2	0	0	0	0	0
COc1ccc(/C=N/NC(=O)c2cc(-c3ccc(C)cc3C)nc3ccccc23)cc1COC(C)=O	0	0	0	0	0
CCOc1cc(N2CCOCC2)c(OCC)cc1NC(=O)CN1C(=O)N(C)C2(CCCCC2)C1=O	0	-	0	-	0
O=C(Nc1ccc(Cl)cc1C(F)(F)F)c1ccc(Cl)cc1	0	15.6	0	0	0
CCc1ccc2[nH]c(=O)c(CN(Cc3ccccc3OC)Cc3nnnn3Cc3ccco3)cc2c1	0	0	?	0	4.7µM
Cc1ccc(-c2cc(-c3ccc(F)cc3)n[nH]2)c(O)c1	0	51	?	101	0
CCCNC(=O)c1ccc(-c2nc3ccccc3s2)s1	0	48	0	0	-
CCN(CC(=O)Nc1c(F)cccc1F)C(=O)c1cccc(S(=O)(=O)N(C)c2ccccc2)c1	0	-	0	-	?
CC(/C=N/NC(=O)c1ccccc1C)=C\c1ccccc1	0	-	-	-	-
SMILES	HCMV antiviral	CHX counter	Pf growth 96h	Shiga toxin inh	Pf growth 48h
NS(=O)(=O)C#Cc1ccccc1	-	26.4	-	15.2	-
O=C(CNC(=O)c1ccc(Cl)cc1)NC(CO)c1ccccc1 (stereo unspecified)	0	0	0	0	0
Cc1ccc(C)c(Cn2cc(S(=O)(=O)c3ccc(Cl)cc3)c(=O)c3cc(F)ccc32)c1	0	-	-	-	-
Nc1cccc2cc(S(=O)(=O)O)ccc12	0	-	-	-	-
Cc1ccccc1NC(=S)c1ccc2ccccc2n1	-62.8	47.7	0	96.6	0
CCC1CCCCN1C(=S)NN=C(C)c1ccccn1 (stereo unspecified)	-98	-	-	-	-
COc1ccc(-c2nc(CS(=O)CC(=O)NC3CCCC3)c(C)o2)cc1OC (stereo unspecified)	0	0	0	0	0
CNc1nc(-c2ccccc2)[n+](-c2ccc(C)cc2)s1	0	29.8	0	134.7	0
O=C(C1CCC(Cn2c(=S)[nH]c3ccccc3c2=O)CC1)N1CCOCC1 (stereo unspecified)	0	0	0	0	0
Cc1cc(N2CCN(C)CC2)ccc1NC(=O)c1cccc(S(=O)(=O)N2CCc3ccccc3C2)c1	?	0	10µM	0	?
S=C(Nc1ccccc1Cl)N(Cc1ccccc1)Cc1ccccn1	?	0	1.04µM	0	?
CC(=O)Nc1ccc(N2C(=O)c3cccc(NC(C)=O)c3C2=O)cc1	0	0	0	0	0
Cc1ccc2nc(N(CCCN(C)C)C(=O)c3cc(-c4cccs4)nc4ccccc34)sc2c1	0	0	13.1µM	0	0
O=[N+]([O-])c1cccc(/C=C/C=N/Nc2nc(N3CCCCC3)nc(N3CCCCC3)n2)c1	?	0	0	0	0
